Screens (PubChem BioAssay)
The sample as a whole holds a higher share of hits than the screen did.
GIRK2 activator = activators of NPY4-receptor-primed GIRK2 channels, summary, cell-based, HEK293, thallium flux; HEK293 GIRK2/NPY4 cells, thallium flux fluorescence; activation (% efficacy), % for hits at 37.5 µM; AID 1259324, 2017; 34,000 tested, under 10 active;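 active means primary screen hit, no activity in plain HEK293 cells, and in GIRK2-only cells above 5% efficacy rising with concentration; inactive means the rest, including fluorescent compounds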;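 further: efficacy is normalized control-subtracted fluorescence 15 s after thallium addition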
GluA2 TARP mod = modulators of GluA2-stargazin AMPA receptor complexes, primary screen, cell-based, membrane potential dye; calls only at 30 µM; Voltage-dependent calcium channel gamma-2 subunit (Mus musculus) + Glutamate receptor 2 …; actives 3.5% (n = 40,000); HEK293 GluA2+stargazin, membrane potential dye (FDSS), glutamate EC50; hits were called plate by plate, in both directions;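 active means any of four per-well response measures lying three or more SD from its plate-wide compound average, in either direction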
Numbers without * were called inactive; i = inactive; · = no result shown; + = active, no number.

SMILES	GIRK2 activator	GluA2 TARP mod
COc1ccc(N2C(=O)C(F)(F)C2c2ccc(Br)cc2)cc1 (centres undefined)	·	i
Cn1c(CSc2nc(N)cc(N)n2)nnc1SCC(=O)NC1CCCCC1	·	i
Cc1cc(N2CCC(Cc3ccccc3)CC2)nc(-n2cc([N+](=O)[O-])cn2)n1	i	i
O=C(NCC1(O)CCOCC1)C(=O)Nc1ccc(F)c(F)c1	i	+
O=C(Cc1ccc(NC(=O)C2(c3ccccc3)CCOCC2)cc1)N1CCOCC1	i	i
CC(C)S(=O)(=O)c1ccc(C(=O)Nc2sc3c(c2C(N)=O)CCCC3)cc1	i	i
COc1ccc(Cl)cc1C(=O)NCC1CCN(Cc2ccco2)CC1	i	·
COCCn1nc(-c2ccc3c(c2)OCO3)ccc1=O	i	+
O=c1nc(SCc2cccc(Cl)c2)c2c(n1CC1CCCO1)CCCC2 (centres undefined)	i	+
O=C(NCc1ccc2c(c1)OCO2)C(=O)NCC1CCN(C(=O)c2ccncc2)CC1	i	+
Cc1ccc(S(=O)(=O)NCCn2nc(C)c(Cl)c2C)cc1C	i	+
CCOCC(=O)NCC1CCN(C(=O)Nc2ccccc2OC)CC1	i	i
O=C(NCCOc1ccc(F)cc1)c1c(F)cccc1Cl	i	+
O=C1S/C(=C\c2ccc([N+](=O)[O-])cc2)C(=O)N1c1ccc(F)cc1	i	i
CCCCOc1ccc(NC(=O)N(CCc2ccccc2)Cc2ccccn2)cc1	i	i
CCOc1ccc2nc(N3CCN(C(=O)c4ccn(C(C)C)n4)CC3)sc2c1	i	i
COc1ccc(Cl)cc1NC(=O)c1cc(S(=O)(=O)N2CCN(c3ccccc3F)CC2)ccc1F	·	i
CCOc1ccc(N2CCn3c2nn(Cc2ccccc2Cl)c(=O)c3=O)cc1	·	i
O=C(CSc1nc(=O)n(CCCO)c2c1CCC2)Nc1ccc(F)c([N+](=O)[O-])c1	i	i
CCC(=O)NCCn1nc(-c2cccs2)n(C)c1=O	i	i
Cc1ccc(S(=O)(=O)N(Cc2ccc(Cl)c(Cl)c2)C(=O)N2CCN(C)CC2)cc1	i	i
COc1ccc2sc(N(CCN3CCOCC3)C(=O)c3ccc([N+](=O)[O-])o3)nc2c1	·	i
CCOc1ccccc1NC(=O)CSc1nnnn1-c1ccccc1C(F)(F)F	i	i
COc1ccc(C(=O)C2C(=O)N(c3ccccc3)N=C2C)c(OC)c1 (centres undefined)	i	+
O=C(CN1CCN(c2nccn2-c2cccc(Cl)c2)CC1)N1CCCC1	i	i
SMILES	GIRK2 activator	GluA2 TARP mod
COc1cc(S(=O)(=O)NCCNc2cc(-n3cccn3)ncn2)c(C)cc1C	i	i
COc1cccc(C(=O)NCCS(=O)(=O)N2CCN(c3cccc(Cl)c3)CC2)c1	·	i
CC(C)c1cccc(C(C)C)c1NC(=O)c1ccc(O)cc1	·	i
O=S(=O)(NCCC(O)c1cccs1)c1ccc(OC(F)(F)F)cc1 (centres undefined)	i	+
COCCn1c(SCc2ccc(C(F)(F)F)cc2)nnc1-c1cn(C)nc1OC	i	+
Cc1ccc(C)c(NC(=O)Cn2c(=O)c(CNc3ccccc3)cc3cc4c(cc32)OCCO4)c1	i	+
COc1ccc(NC(=O)C(C)Sc2nnnn2-c2ccc(OC)cc2)cc1 (centres undefined)	·	i
COc1ccc(S(=O)(=O)c2c(C)cc(C)n(CC(=O)Nc3cc(OC)ccc3OC)c2=O)cc1	i	i
CSc1ccc(CC(=O)Nc2nnc(-c3ccccc3Cl)o2)cc1	·	i
CN(C)S(=O)(=O)c1ccc(C(=O)NCC2CCN(C(=O)Oc3ccccc3)CC2)cc1	i	i
O=C(Nc1nnc(-c2cccs2)o1)c1cc(Cl)ccc1Cl	·	i
COc1cc(C)c(Cl)cc1S(=O)(=O)N1CCN(C(=O)c2ccco2)CC1	i	·
COc1ccc(C(=O)Nc2nnc(-c3ccncc3)o2)cc1OC	·	+
COc1ccccc1Nc1nc(N2CCOCC2)c2ccccc2n1	·	+
COc1ccc(S(=O)(=O)CC(=O)Nc2nc(-c3cc(Cl)sc3Cl)cs2)cc1	i	+
Cc1cc(C)c(NC(=O)C2CCN(c3cnc4ccccc4n3)CC2)c(C)c1	i	i
COC(=O)c1ccc2c(=O)n(CCC(=O)N3CCOCC3)c(=S)[nH]c2c1	i	+
O=C(CCCS(=O)(=O)c1ccccc1)Nc1ccccc1Oc1ccccc1	i	i
Cc1ccc(-c2ccc(=O)n(CCCNC(=O)COc3cccc(Cl)c3)n2)cc1	i	i
CCc1ccc(Oc2cc(N3CCC(C(=O)NCc4ccccc4F)CC3)ncn2)cc1	i	+
